Our source for the log2 fold change values is the supplement of paper PMC10849652.

Targets with a hit are over-represented here; the source holds about 7,900 in all. About 0.6% of all pairs of compound and target were hits. A number with no mark means an inactive call.

Chain of YBX1 (UniProt P67809) (P67809 whole entry, looked up): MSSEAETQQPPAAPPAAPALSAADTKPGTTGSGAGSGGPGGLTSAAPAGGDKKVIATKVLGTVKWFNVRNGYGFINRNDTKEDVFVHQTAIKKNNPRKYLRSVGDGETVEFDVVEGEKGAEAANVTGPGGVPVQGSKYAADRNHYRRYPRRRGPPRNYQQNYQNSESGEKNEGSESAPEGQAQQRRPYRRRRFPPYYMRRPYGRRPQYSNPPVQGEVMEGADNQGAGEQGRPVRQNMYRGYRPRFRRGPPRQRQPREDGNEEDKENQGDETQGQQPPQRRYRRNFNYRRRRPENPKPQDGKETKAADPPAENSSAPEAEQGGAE

One assay has as its target YBX1 (UniProt C9J5V9). The assay can be described thus: log2 fold change, soluble protein after heating vs DMSO (PISA); higher = thermal stabilisation; K562 cells, 10 uM, 30 min; active = over 0.2 and 3.5 SD of the protein, either way, in both replicates (recomputed). In short, it runs like this:
(§1)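 For each measurement, 10 μM compound was applied for 30 min to K562 cells at 2×10^6 cells/mL. Aliquots were heated for 3 min across 48°C-58°C, pooled, and extracted in PBS with 0.5% NP-40 at 4°C; the supernatant after 21,000xg for 90 min was soluble protein. This was quantified by TMTpro 16plex LC-MS/MS with channel sums equalised, and thermal stability was reported relative to control samples from duplicates, on a log2 fold-change scale.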
On to `COc1ccc(Cn2ccc3ccc(C(=O)NO)cc32)cc1`, for which the log2 fold change was -0.033.
The same measure, in the same setting: with `COc1cc(C(=O)O)ccc1NC(=O)[C@@H]1N[C@@H](CC(C)(C)C)[C@](C#N)(c2ccc(Cl)cc2F)[C@H]1c1cccc(Cl)c1F` [idasanutlin] the figure was 0.131; with `C/C(=N\NC(=O)c1cccc(S(=O)(=O)N2CCOCC2)c1)c1cc(Cl)ccc1O`, 0.233; with `Cc1ccc(-n2nc(C(C)(C)C)cc2NC(=O)Nc2ccc(OCCN3CCOCC3)c3ccccc23)cc1` [doramapimod], 0.082.
Same read-out and setting: with `NC(=O)c1cnc(N[C@@H]2CCCC[C@@H]2N)nc1Nc1cccc(-n2nccn2)c1` the figure was -0.031; with `CC(C)N(C[C@H]1O[C@@H](n2cnc3c(N)ncnc32)[C@H](O)[C@@H]1O)[C@H]1C[C@@H](CCc2nc3cc(C(C)(C)C)ccc3[nH]2)C1` [pinometostat], -0.093.
Still for that read-out and setting: with `C[C@@H](Oc1cc(-c2cnn(C3CCNCC3)c2)cnc1N)c1c(Cl)ccc(F)c1Cl` [crizotinib] the figure was 0.028; with `O=C1NC(=NCc2cccs2)S/C1=C\c1ccc2ncccc2c1`, -0.002; with `Cc1cccc(-c2[nH]c(C(C)(C)C)nc2-c2ccc3nccnc3c2)n1`, -0.03.
Turning to `O=C1c2ccccc2-c2n[nH]c3cccc1c23`, the log2 fold change was -0.143.
Still for that read-out and setting: under `CC(=O)c1cnc2ccc(-c3cc(Cl)c(O)c(Cl)c3)nc2c1N[C@H]1CC[C@H](CN(C)C)CC1` stands -0.085; under `O=C(Nc1nc2ccccc2n1CCN1CCOCC1)c1cccc([N+](=O)[O-])c1` [IRAK-1-4 Inhibitor I], 0.049.

A further assay concerns the target YBX1 (UniProt P67809). Described as above. In short, it runs like this: as §1
Take `NCC(=O)Nc1ccc(-n2nc(C(F)(F)F)cc2-c2ccc3c(ccc4ccccc43)c2)cc1`: the log2 fold change is 0.055.
As for `COc1ccc(Cn2ccc3ccc(C(=O)NO)cc32)cc1`, the log2 fold change was -0.019.
For the molecule `COc1cc(C(=O)O)ccc1NC(=O)[C@@H]1N[C@@H](CC(C)(C)C)[C@](C#N)(c2ccc(Cl)cc2F)[C@H]1c1cccc(Cl)c1F` [idasanutlin], the log2 fold change is 0.159.
Take `C/C(=N\NC(=O)c1cccc(S(=O)(=O)N2CCOCC2)c1)c1cc(Cl)ccc1O`: the log2 fold change is -0.242.
Same read-out and setting: under `Cc1ccc2c(=O)c3ccccc3n(CCCN)c2c1C` stands -0.637 (active); under `CCCCN(Cc1ccc(C(=O)NO)cc1)C(=O)Nc1ccccc1` [Nexturastat A], 0.231.
In the case of `COC(=O)[C@H](CCSC)NC(=O)c1ccc(NC[C@@H](N)CS)cc1-c1ccccc1`, the log2 fold change is 0.113.
Still for that read-out and setting: under `O=C(CCCCCCNC(=O)c1cnc(N(c2ccccc2)c2ccccc2Cl)nc1)NO` [citarinostat] stands -0.13; under `Cc1ccc(-n2nc(C(C)(C)C)cc2NC(=O)Nc2ccc(OCCN3CCOCC3)c3ccccc23)cc1` [doramapimod], 0.047; under `CC(C)(O)CC(=O)NCCn1ccc2ncnc(Nc3ccc(Oc4cccc(C(F)(F)F)c4)c(Cl)c3)c21`, 0.162.
Still for that read-out and setting: under `CC(C)(C)Cn1c(N)nc2ccc(-c3[nH]c(C(C)(C)C)nc3-c3ccc(F)cc3)nc21` [ralimetinib] stands 0.082; under `CC(C)c1cnn2c(NCc3ccccc3)cc(NCCCCCCN)nc12`, 0.038; under `NC(=O)c1cnc(N[C@@H]2CCCC[C@@H]2N)nc1Nc1cccc(-n2nccn2)c1`, 0.048.
The same measure, in the same setting: under `CC(C)N(C[C@H]1O[C@@H](n2cnc3c(N)ncnc32)[C@H](O)[C@@H]1O)[C@H]1C[C@@H](CCc2nc3cc(C(C)(C)C)ccc3[nH]2)C1` [pinometostat] stands 0.053; under `C[C@@H](Oc1cc(-c2cnn(C3CCNCC3)c2)cnc1N)c1c(Cl)ccc(F)c1Cl` [crizotinib], 0; under `O=C1NC(=NCc2cccs2)S/C1=C\c1ccc2ncccc2c1`, -0.115.
Turning to `Cc1cn(-c2cc(NC(=O)c3ccc(C)c(Nc4nccc(-c5cccnc5)n4)c3)cc(C(F)(F)F)c2)cn1` [nilotinib], the log2 fold change is 0.033.
On the same count and under the same terms, under `Cc1cccc(-c2[nH]c(C(C)(C)C)nc2-c2ccc3nccnc3c2)n1` stands -0.11; under `CN1CCc2c(c3ccccc3n2Cc2ccc(C(=O)NO)cc2)C1` [Tubastatin A], 0.022.
For the molecule `CC[C@@H]1C(=O)N(C)c2cnc(Nc3ccc(C(=O)NC4CCN(C)CC4)cc3OC)nc2N1C1CCCC1`, the log2 fold change was 0.262.
For the molecule `CNC(=O)c1ccc(Nc2ncc(C(F)(F)F)c(NCc3nccnc3N(C)S(C)(=O)=O)n2)cc1` [defactinib], the log2 fold change was 0.301.
The same measure, in the same setting: with `CN1CCC(CNc2ccc3ncc(-c4cccc(OC(F)(F)F)c4)n3n2)CC1` the figure was 0.348; with `NC1(Cc2ccc(Cl)cc2)CCN(c2ncnc3[nH]ccc23)CC1`, -0.159; with `Cn1cncc1[C@@](N)(c1ccc(Cl)cc1)c1ccc2c(c1)c(-c1cccc(Cl)c1)cc(=O)n2C` [tipifarnib], 0.242.
Same read-out and setting: with `Cc1cc(Nc2cc(N3CCN(C)CC3)nc(Sc3ccc(NC(=O)C4CC4)cc3)n2)n[nH]1` [tozasertib] the figure was -0.041; with `O=C(Nc1cccc(Nc2ncc(Br)c(NCCc3cnc[nH]3)n2)c1)N1CCCC1`, 0.103.
As for `c1cc(OCCN2CCCCC2)cc(-c2n[nH]c3ccc(-c4nnc[nH]4)cc23)c1`, the log2 fold change was -0.156.
The same measure, in the same setting: with `O=C1c2ccccc2-c2n[nH]c3cccc1c23` the figure was -0.051.
With `CC(=O)c1cnc2ccc(-c3cc(Cl)c(O)c(Cl)c3)nc2c1N[C@H]1CC[C@H](CN(C)C)CC1`, the log2 fold change was 0.155.
Consider `O=C(Nc1nc2ccccc2n1CCN1CCOCC1)c1cccc([N+](=O)[O-])c1` [IRAK-1-4 Inhibitor I], for which the log2 fold change is -0.117.
